Reference: PubChem BioAssay (Tox21)
Results filed as inconclusive are left out. Where a call stands in place of a potency, no number is given. Values without a mark were called inactive. Calls of active or inactive are those of the source. Calls come from the whole dose curve. Starred links: 1 amine or outer side, 2 acyl side, 3 side chain; linkers in the order of their positions; H or OH if unused. Positions of bridges follow the written chain, without caps; N, C: chain ends. Non-standard residues stand in square brackets, D forms with d. Residues, ends and D or L forms follow the SMILES beside them. Chains are numbered I, II in the order given. Actinocin(9to1) = Cc1c2oc3c(C)ccc(C(=O)[*:1])c3nc-2c(C(=O)[*:2])c(N)c1=O; NMeV = CN[C@H](C(=O)O)C(C)C; Sar = CNCC(=O)O

Target: Acetylcholinesterase (Homo sapiens) (UniProt P22303)
Sequence (P22303 whole entry, looked up): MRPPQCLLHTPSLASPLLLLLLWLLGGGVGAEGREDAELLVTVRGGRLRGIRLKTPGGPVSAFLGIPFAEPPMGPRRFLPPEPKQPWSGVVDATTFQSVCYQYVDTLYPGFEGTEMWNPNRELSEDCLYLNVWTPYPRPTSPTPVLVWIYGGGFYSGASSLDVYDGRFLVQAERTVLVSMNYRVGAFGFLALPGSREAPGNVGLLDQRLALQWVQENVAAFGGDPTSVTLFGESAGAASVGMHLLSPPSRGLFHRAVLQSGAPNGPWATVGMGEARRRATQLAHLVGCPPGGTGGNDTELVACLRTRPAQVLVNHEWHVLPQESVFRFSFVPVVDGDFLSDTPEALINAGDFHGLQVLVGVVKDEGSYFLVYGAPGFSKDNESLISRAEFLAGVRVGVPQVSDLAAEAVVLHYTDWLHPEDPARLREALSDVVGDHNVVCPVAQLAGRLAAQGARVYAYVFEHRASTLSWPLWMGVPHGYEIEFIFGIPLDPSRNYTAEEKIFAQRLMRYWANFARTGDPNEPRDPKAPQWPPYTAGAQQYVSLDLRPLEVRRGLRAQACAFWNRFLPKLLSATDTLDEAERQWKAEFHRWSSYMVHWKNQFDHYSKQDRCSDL
Test: Acetylcholinesterase (AChE) small molecule antagonists: fluorescence cell-based qHTS assay (AID 1347398); note: nearly all actives have a fitted effect of over 50% in size
Conditions: SH-SY5Y cells; Potency: AChE activity; outcome: AChE activity; series mostly up to 115 µM
How it was run: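 Homogeneous quantitative HTS format. SH-SY5Y cells seeded at 2,000 per well settle overnight at 37 C. Compound pretreatment runs 30 min (37 C, 5% CO2); substrate/probe mix then reacts 40 min at RT before reading 490/520 nm.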

Compound	Potency	activity change, negative = inhibition
CC(C)CC(=O)O	inactive	
CC(C)(c1cc(Br)c(OCC(Br)CBr)c(Br)c1)c1cc(Br)c(OCC(Br)CBr)c(Br)c1 (stereo not given)	inactive	
O=C(O)Cn1c(=O)n(Cc2ccc(Br)cc2F)c(=O)c2ccc(Cl)cc21	inactive	
O=C(O)CNCC(=O)O		-0.972% [at 10.5 µM]
O=C1O[C@H]([C@@H](O)CO)C(O)=C1O	inactive	
CC1(C)OC[C@@H](COC(=O)CCc2ccc(OC[C@@H](O)CNCCNC(=O)N3CCOCC3)cc2)O1	inactive	
Nc1ccc(N)c2c1C(=O)c1ccccc1C2=O	inactive	
CCCCC(CC)CN1C(=O)C2C3C=CC(C3)C2C1=O (stereo not given)	inactive	
Nc1c(CC(=O)O)cccc1C(=O)c1ccc(Br)cc1	inactive	
NC(=O)c1ccccc1O	inactive	
C=CCOC(=O)CCC1CCCCC1	inactive	
Cc1c2oc3c(C)ccc(C(=O)N[C@@H]4C(=O)N[C@H](C(C)C)C(=O)N5CCC[C@H]5C(=O)N(C)CC(=O)N(C)[C@@H](C(C)C)C(=O)O[C@@H]4C)c3nc-2c(C(=O)N[C@@H]2C(=O)N[C@H](C(C)C)C(=O)N3CCC[C@H]3C(=O)N(C)CC(=O)N(C)[C@@H](C(C)C)C(=O)O[C@@H]2C)c(N)c1=O (I: T[dV]P[Sar][NMeV] / II: T[dV]P[Sar][NMeV]; ester I:1-I:C, II:1-II:C; linker I:N-II:N via Actinocin(9to1))	inactive	
C#C[C@]1(O)CC[C@H]2[C@@H]3CCc4cc(O)ccc4[C@H]3CC[C@@]21C	inactive	
O=C(Oc1ccccc1C(=O)O)c1ccccc1O	inactive	
CCCNC(C)C(=O)Nc1c(C)csc1C(=O)OC (stereo not given)	inactive	
Cc1ccc(S(=O)(=O)O)c(C)c1	inactive	
CCCCCOC(=O)COc1cc(N2C(=O)C3=C(CCCC3)C2=O)c(F)cc1Cl	inactive	
Fc1ccc([C@@H]2CCNC[C@H]2COc2ccc3c(c2)OCO3)cc1	inactive	
c1ccc(CNCCNCc2ccccc2)cc1	inactive	
C[Si](C)(C)O[Si](C)(C)O[Si](C)(C)C	inactive	

Compound	Potency	activity change, negative = inhibition
CC1=C(C=O)C(C)(C)CCC1	inactive	
CCOCCn1c(N2CCCN(C)CC2)nc2ccccc21	inactive	
C[N+]1(CC2COC(c3ccccc3)(c3ccccc3)O2)CCCCC1 (stereo not given)		-6.49% [at 23.8 µM]
Oc1ccc(-c2ccccc2)c(Cl)c1	inactive	
OC[C@H]1O[C@H](O[C@]2(CCl)O[C@H](CCl)[C@@H](O)[C@@H]2O)[C@H](O)[C@@H](O)[C@H]1Cl	inactive	
CCOCCn1c(C2CCN(CCc3ccc(C(C)(C)C(=O)O)cc3)CC2)nc2ccccc21	inactive	
C[C@@H](O[C@H]1OCCN(Cc2n[nH]c(=O)[nH]2)[C@H]1c1ccc(F)cc1)c1cc(C(F)(F)F)cc(C(F)(F)F)c1	inactive	
C=C[Si](OC)(OC)OC	inactive	
Oc1ccc(Cc2ccccc2O)cc1	inactive	
C=C[Si]1(C)O[Si](C)(C=C)O[Si](C)(C=C)O[Si](C)(C=C)O1 (stereo not given)	inactive	
Cc1ccc(S(=O)(=O)N=C=O)cc1	inactive	
CCCCCCOC(=O)c1ccc(O)cc1	inactive	
CN1CCN(c2c(F)cc3c(=O)c(C(=O)O)cn4c3c2SCC4)CC1	inactive	
CC/C(=C\C(=N/O)C(N)=O)C(C)[N+](=O)[O-] (stereo not given)	inactive	
C[C@H]1C[C@@H]2[C@H]([C@@H](O)C[C@@]3(C)[C@H]2CC[C@]3(O)C(=O)CO)[C@@]2(C)C=CC(=O)C=C12	inactive	
COc1cc(O)c(C(=O)c2ccccc2)cc1S(=O)(=O)O	inactive	
CC(C=O)c1ccccc1 (stereo not given)	inactive	
CCCCCCOc1ccc(O)cc1	inactive	
CCCCCCCC(C)=O	inactive	
CCCC(=O)CC	inactive	
